# System: RIOK3
# Conditions: concentration: 1 μM, replicates: in singlicate; n = 1
# 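Also: KINOMEscan kinase panel screen.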
row,SMILES,%Inh
1,Cc1ccc(Nc2ccnc(Nc3ccc(C)c(F)c3)n2)cc1O.Cl [GW582868],4%
2,O=C(Nc1c(F)cccc1F)c1cc(C(=O)c2ccccc2F)c[nH]1 [GSK1326180],6%
3,COc1cccc(CC(=O)N2CCc3cc(-c4cn(C)c5ncnc(N)c45)ccc32)c1 [GSK2608899],17%
4,Cl.N#CCc1ccc(Nc2nccc(Nc3ccc(Oc4ccccc4)cc3)n2)cc1 [GW639905],0%
5,Nc1ncc(-c2ccc3nccc(-c4ccncc4)c3c2)cc1S(=O)(=O)N1CCCCC1 [GSK1693850],41%
6,COc1cc(Nc2nccc(N3CCC(NS(=O)(=O)c4ccc(NC(C)=O)cc4)CC3)n2)cc(OC)c1OC [GSK1379825],59%
7,COc1cccc2c(-c3ccncc3)c(-c3ccc(F)cc3)nn12 [GW468513],26%
8,CCn1cnc2c(NCc3ccccc3)ncnc21 [SKF-96418],0%
9,COc1cccc(-c2nc(-c3ccccc3)[nH]c2-c2ccncc2)c1 [SB-610250],0%
10,COc1cc(Nc2ccnc3cc(-c4ccncc4)ccc23)cc(OC)c1OC.Cl [GW494610],0%
11,O=C(O)C(F)(F)F.O=c1[nH]ccc2nc(N[C@@H]3CCNC3)nc(Nc3ccc4c(c3)S(=O)(=O)CC4)c12 [GSK2181306],92.9%
12,CN(C)c1ncnc2nc[nH]c12 [SKF-31736],0%
13,O=C(Nc1n[nH]c2nc(-c3ccccc3O)ccc12)C1CC1 [SB-711880],33%
14,CCNc1nccc(-c2c(-c3ccc(F)cc3)ncn2C2CCN(C)CC2)n1,29%
15,O=C(O)C(F)(F)F.O=c1[nH]ccc2nc(N[C@@H]3CCNC3)nc(Nc3cc(Cl)cc(Cl)c3)c12 [GSK2188764],100%
16,COC(=O)Nc1nc2cc(Oc3ccc(NC(=O)Nc4cccc(SC)c4)cc3)ccc2[nH]1.Cl [GW697999],2%
17,Cc1cccc(Nc2nc(N[C@H]3CCCC[C@H]3N)ncc2C(N)=O)c1.Cl [GSK986310],42%
18,COc1cc(Nc2nccc(N3CCC(NC(=O)Nc4ccc5c(c4)OCO5)C3)n2)cc(OC)c1OC (stereo not shown) [GSK1379766],81%
19,CC(C)(C)c1ccc(C(=O)Nc2cn3cc(-n4ccnc4)ccc3n2)cc1,0%

row,SMILES,%Inh
1,CC(C)NCC(Cc1ccccc1)NC(=O)c1cc(Br)c(-c2ccnc3[nH]ccc23)s1.Cl.Cl (stereo not shown) [GSK1383281],60%
2,CSc1ccc(NC2=C(c3ccc(Cl)cc3)C(=O)NC2=O)cc1 [SB-317658],20%
3,O=C(Nc1n[nH]c2cc(-c3cccs3)ccc12)C1CC1 [SB-731284],82%
4,O=C(Nc1n[nH]c2nc(-c3cccc(O)c3)ccc12)C1CC1 [SB-711805],59%
5,Cc1cc(-c2ccnc(Nc3cccc(C#N)c3)n2)cc(C)c1O [GSK1440913],97.9%
6,Cc1ccc(-c2ccc3occ(-c4ccc(S(C)=O)cc4)c3c2)nn1 (stereo not shown),0%
7,CN(C)CCNS(=O)(=O)c1ccc(-c2ccnc3[nH]ccc23)cc1 [GSK977620],64%
8,COC(=O)Nc1nc2ccc(Oc3ccc(CC(=O)Nc4cc(C(F)(F)F)ccc4F)cc3)cc2[nH]1 [GW680903],8%
9,Cl.Cl.NCC(NC(=O)c1cc(-c2cccnc2)c(-c2ccnc3[nH]ccc23)s1)c1ccccc1 (stereo not shown) [GSK1323434],57%
10,CCn1c(-c2nonc2N)nc2c(-c3ccccc3)ncc(OCCCN)c21.O=C(O)C(F)(F)F.O=C(O)C(F)(F)F [GSK260205],0%
11,Cc1ccc(NC(=O)c2cccc(N3CCCCC3)c2)cc1-c1ccc(C(=O)NCC2CC2)cc1 [GSK1917008],0%
12,CN(c1ccc(NC(=O)N2CCN(CCCN3CCOCC3)CC2)cc1)c1ccnc(Nc2ccc(CS(C)(=O)=O)cc2)n1.Cl [GW830899],82%
13,c1ccc(Oc2ccc(Nc3ccnc4cc(-c5ccc(CN6CCCCC6)o5)ccc34)cc2)nc1 [GW567143],0%
14,Cc1ccc(NC(=O)c2ccc(Cl)c(Cl)c2)cc1-c1ccc(C(=O)Nc2ccncc2)cc1 [GSK1398460],53%
15,Cc1ccccc1CC(=O)N1CCc2cc(-c3cn(C)c4ncnc(N)c34)ccc21 [GSK2603346],100%
16,CNc1nccc(-c2ccc3c(N)n[nH]c3c2)n1 [GSK2206003],82%
17,Nc1ncc(-c2cn[nH]c2)c2scc(-c3ccc4c(c3)CCN4C(=O)Cc3ccccc3)c12 [GSK2593067],57%
18,COC(=O)Nc1nc2ccc(Oc3ccc(NC(=O)Nc4cc(C(F)(F)F)ccc4F)cc3)cc2[nH]1.Cl [GW654607],21%
